Only a selection was taken, and hits are over-represented in it overall.
Pf Dd2 growth: qHTS Primary assay for Inhibitors of Plasmodium falciparum Dd2 growth in vitro | P. falciparum Dd2 growth, SYBR Green, 72 h | Potency, µM (doses to about 28.9 µM), most hits filed as inhibitors | hit rate 4.3% among 120,000; active = well fitted inhibition curve with a large enough effect; also: nearly all actives have a fitted effect of over 65% in size
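Infected erythrocytes (Dd2, 0.3% parasitemia, 2.5% hematocrit final) are added to compound in RPMI-1640/Albumax II medium, grown 72 h at 37C in low oxygen, then lysed with saponin/Triton-X containing SYBR Green and read by fluorescence.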
Large screens that a line does not name were inactive.

CCc1ccc(NS(=O)(=O)c2ccc3[nH]c4c(c3c2)CCCCCC4)cc1	none
COc1ccc(CN2C(=O)c3oc4ccc(F)cc4c(=O)c3C2c2ccc(O)cc2)cc1 (stereo not drawn)	none
N#Cc1cccc(C(=O)N2C[C@@H](CO)[C@H](c3ccccn3)C2)c1	none
CN1C(=O)CC(C(=O)O)C12CCN(Cc1cnn(C)c1)CC2 (stereo not drawn)	none
COCCOCc1nc(C2CCN(C(=O)c3cc(C)n(C)n3)C2)no1 (stereo not drawn)	none
O=C(Nc1ccccc1)N1CC(Oc2ccc(-c3nc(-c4ccccc4)no3)cc2)C1	none
O=C(Nc1ncc(-c2cccc(F)c2)c2c1OCC2)c1ccncc1	none
CCc1csc(CNC2CCC3(CCNCC3)CC2)n1	none
Clc1ccc2nc(-c3ccc(Br)o3)c(Nc3ccc4c(c3)OCCO4)n2c1	none
Cc1ccc(C2Cn3nnc(C(=O)N4CCC(C(=O)NCc5ccccc5F)CC4)c3CO2)cc1 (stereo not drawn)	none
Cc1c(C(=O)Nc2ccc(F)c(C(F)(F)F)c2)sc2nc(-c3ccccc3)cn12	Pf Dd2 growth 11µM
CCc1ccccc1Nc1nn2c(=O)c3ccc(C(=O)NC(C)C)cc3nc2s1	none
CCOc1ccc2c(c1)c(=O)c(S(=O)(=O)c1ccccc1)cn2CC(=O)Nc1ccccc1OC	Pf Dd2 growth 11µM
COc1ccc(NC(=O)C2(C)CCCc3cnc(Nc4cccnc4)nc32)cc1 (stereo not drawn)	none
CCCCNC(=O)Cc1csc2nc(C)c(-c3cc(C)n(-c4ccc(C)cc4)n3)c(=O)n12	none
COc1cc(C2CC(=O)c3c([nH]c(C(=O)OC4CCCC4)c3C)C2)cc(OC)c1OC (stereo not drawn)	Pf Dd2 growth 5.6µM
Cc1cc(-c2ccc(C)c(S(=O)(=O)NCC3CCN(Cc4ccccc4F)CC3)c2)on1	none
O=C(c1ccsc1)N1CCCC(n2cc(-c3nc(C4CC4)no3)nn2)C1 (stereo not drawn)	none
O=c1[nH]c(N2CCOCC2)nc2c1CCN(Cc1cc(F)cc(F)c1)CC2	none
CN(C1CCc2nn(C)c(=O)n2CC1)S(=O)(=O)c1ccc2c(c1)CCCC2 (stereo not drawn)	none
CCc1c(C)sc2c1CCN(C(=O)Nc1ccccc1C(=O)OC)C2c1ccc(OC)cc1 (stereo not drawn)	none
FC(F)(F)CN1C2CCC1CN(c1cnc3ccccc3c1)C2	none
Cc1ccc(-c2nc(CSc3nncn4c3cc3occc34)c(C)o2)cc1	none
COC(=O)[C@@H]1Cc2ncn(C)c2CN1S(=O)(=O)c1cccs1	none
CCN1CCCC(c2nc3ccc(C)cc3c(=O)[nH]2)C1 (stereo not drawn)	none
COc1ccc(-c2ccc3nnc(CNC(=O)c4ccc(OC)nc4OC)n3n2)cc1	none
CCC(=O)Nc1ccc(-c2nnc3n2CCCC3)cc1	none
O=C(CC1COCCN1)N1CCC2(CCC(=O)N(CCCn3ccnc3)C2)CC1 (stereo not drawn)	none
CCNC(=O)N1CCCC(O)(CNS(=O)(=O)c2cnn(CC)c2C)CC1 (stereo not drawn)	none
CN1C[C@H](NC2CCC2)CCC[C@@H](C(=O)NC2CC2)CC1=O	none
Cc1noc(-c2ccc3c(c2)OCO3)c1C(=O)N1CCC(Cc2ccccc2)CC1	none
O=C(c1cn(CCC2CCCCN2)nn1)N1CCc2nc[nH]c(=O)c2CC1 (stereo not drawn)	none
CC(C)C1=NS(=O)(=O)c2cc(NC(=O)c3ccco3)ccc2N1c1ccccc1	none
CC(=O)Nc1ccc(CN2CCC(c3nc4ccc(F)cc4c(=O)[nH]3)CC2)cc1	none
O=C(c1nccc2ccccc12)N1CCC2(CC1)NCCc1c2[nH]c2ccccc12	Pf Dd2 growth 4µM
CC1(C)CN(S(=O)(=O)N2CCCC2)CC1c1ccccc1 (stereo not drawn)	none
O=C([C@@H]1C[C@@H](O)[C@H](O)[C@@H]2NC(=S)N(c3ccc(F)cc3)[C@@H]21)N1CCCCC1	none
COc1ccc(C2(C(=O)N3CC4CC(C3)[C@H]3CCCC(=O)N3C4)CC2)cc1 (stereo partly drawn)	none
CC(C)(C)c1ccc(C(=O)N2CCC(c3nc(C4CCOC4)no3)CC2)cc1 (stereo not drawn)	none
CCc1noc(-c2cn(C3CCN(C(=O)c4ccc(C#N)cc4)CC3)nn2)n1	none
Cc1ccc(C2Cn3cnc(C(=O)N4CCC(C(=O)NC5CCCC5)CC4)c3CO2)cc1 (stereo not drawn)	none
N#Cc1ccnc(-c2nnc3ccc(NC4CC4)nn23)c1	none
c1ccc2c(c1)COC1(CCNC1)CN2CC1CCCCC1 (stereo not drawn)	Pf Dd2 growth 13µM
CNC(=O)[C@@H]1CN(C(=O)c2nccc3ccccc23)C[C@H]1CO	none
CC(C)CNc1ncnc2c1CN(C1CCCC1)C(=O)CN2C	none
C[C@@H](NC(=O)N1CCOC[C@H]1c1ncc(-c2ccc(Cl)cc2)[nH]1)c1ccccc1	Pf Dd2 growth 12.6µM
O=c1c2c(CO)c(-c3ccccc3)nn2ccn1Cc1ccccc1	none
O=C(CCc1conc1-c1ccc(F)cc1)NCc1cccc(Br)c1	none
COc1cccc(C(=O)N2CCN(c3cc(C(F)(F)F)ncn3)CC2)c1OC	none
COc1ccc(NC(=O)N(C)CC2CCOCC2)cc1Cl	none
OC[C@@H]1O[C@H](CNC2CCOCC2)[C@H](N2CCN(c3ccc(F)cc3)CC2)[C@@H]1O	none
Cn1cc(C(=O)NCCc2noc(-c3ccncc3)n2)cn1	none
COc1ccc(C(=O)NCCc2ncc(C)n2CC2CC2)cn1	none
O=C(Cc1ccccc1F)NCCC1CCN(C(=O)Nc2ccc(F)cc2F)CC1	none
CC(C)c1cc(C(=O)N2CCCC(c3ccccc3)(c3ccccc3)C2)n(C)n1	Pf Dd2 growth 3.2µM
CC(=O)c1ccc(NC(=O)N[C@H]2CO[C@H]3[C@@H]2OC[C@@H]3Nc2nccc(C(C)(C)C)n2)cc1	none
O=C(C1CCOCC1)N1CCC(Oc2cccc(F)c2)C1 (stereo not drawn)	none
N#Cc1cccc(CN2CCC(c3nc4ccc(F)cc4c(=O)[nH]3)CC2)c1	none
COCCNc1cc(N2CCN(C3CCCCC3)CC2)c2noc3c2c1C(=O)c1ccccc1-3	Pf Dd2 growth 0.89µM
Cc1nc(C)c(C(=O)N2CCCCCCNC(=O)[C@@H]3C[C@@H](c4nc(C(C)C)no4)C[C@@H]32)s1	none
Cc1ccc([S+](=O)([O-])N2CCC(N3CCCCCC3=O)CC2)cc1	none
O=C(Cn1c(=O)oc2ccccc21)NCc1ccc(Cl)cc1	none
COc1ccc(-c2cc3c(nc2-c2ccccc2)nc(C(=O)NCCN(C)C)n3C)cn1	Pf Dd2 growth 7.1µM
O=c1[nH]c(C2CCCN(CC3CCCCC3)C2)nn1-c1ccccc1 (stereo not drawn)	none
CCOC(=O)N1CCN(Cc2nc3cc(NC(=O)CC(C)C)ccc3n2C(C)C)CC1	Pf Dd2 growth 11.2µM
CCOc1ccccc1CNC(=O)c1ccc(CN2C(=O)NC3(CCOCC3)C2=O)cc1	none
CCCN1C(=O)Cc2ccccc2C1C(=O)NCc1ccc(F)cc1Cl (stereo not drawn)	none
CC(C)N1CCCC2(CCN(S(=O)(=O)c3cccc(F)c3)C2)C1=O (stereo not drawn)	none
CCCOC(=O)c1cccc(Nc2nc(C(=O)OCC)nc3ccccc23)c1	Pf Dd2 growth 5.6µM
Cc1oc(-c2ccccc2Cl)nc1CSc1nncn2c1cc1occc12	none
COc1ccccc1-c1noc(-c2ccc(N3CCN(c4ccccc4)CC3)c([N+](=O)[O-])c2)n1	Pf Dd2 growth 10µM

Screening data: PubChem, National Center for Advancing Translational Sciences (NCATS)
